# The list is not random: actives were taken first. Their share in the collection is about 4%.
# TRHR ag: TRH receptor (human) agonism | 360,000 compounds, 0.18% hits | TRHR cells, calcium flux fluo-8, FDSS agonist mode | AID 493084 | activation, % at 2 µM | P34981; note: 0% is about no effect
#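 TRHR-expressing cells loaded with fluo-8 calcium dye; 23 nL library compound pin-transferred, kinetic FDSS fluorescence (Ex 480/Em 530) recorded about 180 s for agonist-induced calcium release, before a 10 nM TRH EC20 addition for potentiator mode.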
# GRP78 ERSR act: induces the endoplasmic reticulum stress response in human glioma cells | U87-MG GRP78 promoter luciferase reporter, 16 h | Potency, µM, without a hit: at the top dose activation, actives largely listed as activators | 420,000 compounds, 0.02% hits; active = well fitted activation curve with a large enough effect; inconclusive = small, poorly fitted or top-dose-only effect; inactive = no such curve, though single readings can be large or run the other way; note: potency is the fitted concentration of half-maximal effect; series mostly up to about 76 µM; % of control where 0% means no effect; nearly all actives have a fitted effect of over 35% in size
#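 Stably transfected U87-MG human glioma cells carrying a GRP78-based luminescent sensor were seeded at 1000 cells/well, pin-dosed with compounds and incubated 16 h. Luciferase reagent was then added, and end-point luminescence was read after 10 min at room temperature.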
# D1 agonist: activates the human D1 dopamine receptor. HEK293 T-REx D1 cells, calcium flux, agonist mode. activation, % at 2 µM. 360,000 compounds, 1% hits. AID 504660; note: 0% is about no effect
# Target sequence (P21728 whole entry, looked up): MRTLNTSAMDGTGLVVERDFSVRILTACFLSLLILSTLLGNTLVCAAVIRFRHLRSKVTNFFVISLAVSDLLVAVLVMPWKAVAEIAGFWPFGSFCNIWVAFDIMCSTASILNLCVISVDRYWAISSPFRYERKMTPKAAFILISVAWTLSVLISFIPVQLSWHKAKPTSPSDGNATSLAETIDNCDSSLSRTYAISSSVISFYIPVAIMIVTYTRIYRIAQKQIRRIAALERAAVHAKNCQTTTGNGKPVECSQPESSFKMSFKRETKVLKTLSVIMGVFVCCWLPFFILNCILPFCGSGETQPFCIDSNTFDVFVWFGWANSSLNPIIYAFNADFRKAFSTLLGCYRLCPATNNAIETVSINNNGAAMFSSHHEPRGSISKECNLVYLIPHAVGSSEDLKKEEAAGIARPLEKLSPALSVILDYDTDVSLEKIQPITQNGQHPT
#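 Agonism was scored from calcium flux recorded over 180 s (1 read/s) after pintool compound addition, following a 10-cycle baseline. Cells were inducible force-coupled HEK293 TREx D1, plated overnight at 30 C and loaded with no-wash calcium dye.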
# D1 PAM: potentiators of human D1 dopamine receptor; P21728; HEK293 TREx D1 cells, calcium flux, dopamine EC20 potentiation; potentiation, % at 10 µM; 360,000 compounds, 0.036% hits; AID 504651; in the data active = potentiation above about 30%; note: 0% is about no effect
# D1 antagonist: human D1 dopamine receptor antagonism; HEK293 TREx D1 cells, calcium flux, dopamine EC80; active compounds read low; 360,000 compounds, 3.2% hits; activity change, negative = inhibition, % at 10 µM; P21728; in the data active = activity change below about -30%; note: % is set by controls: 0 for no effect and ±100 for the full control effect
#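 Antagonism measured as reduced calcium response to an EC80 dopamine addition following 180 s compound pre-read; cells were inducible HEK293 Trex D1 plated overnight at 30 C, read kinetically at 1 cycle/sec.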
# TRHR enhancer: TRH receptor (human) allosteric enhancement | P34981 | enhancement, % at 2 µM | TRHR cells, fluo-8 calcium fluorescence, EC20 TRH enhancement | 360,000 compounds, 0.66% hits; in the data active = enhancement above about 30%; note: 0% is about no effect
#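 TRHR-expressing cells loaded with fluo-8 calcium dye were read kinetically (ex 480/em 530) during compound addition, then stimulated with an EC20 of TRH (10 nM final). Enhancement of the Gq-mediated intracellular calcium response was scored.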
# * = called active by the depositor; ? = inconclusive; . = no result given. Cut-off read from the data, not from the text of the source, unless noted: active = activation above about 30%; inactive = the rest.
SMILES,TRHR ag,GRP78 ERSR act,D1 agonist,D1 PAM,D1 antagonist,TRHR enhancer
O=C1C(=O)N(Cc2ccccc2)C(c2cccc(O)c2)/C1=C(\O)c1ccc2c(c1)OCCO2 (configuration not stated),0,-1%,-1,-6,-13,0
CC(C)(CN1CCCCC1)NS(=O)(=O)c1ccc(Cl)cc1,0,-3%,0,-2,9,1
Oc1cc2c(cc1O)C(c1ccccc1)CNCC2 (configuration not stated),.,-4%,.,.,.,.
CO/N=C(\Cn1ncc(N2CCCC2)c(Cl)c1=O)c1ccc(Cl)cc1,-1,-1%,4,-3,-46*,-1
CCNS(=O)(=O)c1ccc(NC(=O)Cn2nc(C(F)(F)F)cc2C)cc1,1,1%,7,-2,-39*,-2
CCCNc1c(F)c(F)c2c(C)c3ccccc3nc2c1F,34*,10%,41*,-6,4,9
Cc1c(CC(Cl)(Cl)Cl)c2c(n1O)CC(C)(C)CC2=O,1,-3%,26,-3,-46*,-5
O=C1C[C@@H](O)[C@@H](O)[C@@H]2[C@H]3C(=O)N(c4ccc(F)cc4F)C(=O)[C@@H]3CC[C@@H]12,.,-4%,.,.,.,.
COc1ccc(OCC(O)CNC(=O)Nc2ccccc2)cc1 (configuration not stated),-1,-4%,0,-1,8,-2
O=C(Nc1ccc(Oc2ccc(Br)cc2)cc1)C1=CC=CN2CCS(=O)(=O)N=C12,1,-3%,10,-9,-48*,3
Cc1ccc(OCC(=O)Nc2ccc(S(=O)(=O)N3CCN(C)CC3)cc2)cc1,1,-6%,11,-10,-24,2
Cc1c(-c2ccc(F)cc2)nc(N)c(C#N)c1-c1ccco1,0,-5%,2,2,-33*,-3
CC(=O)Nc1ccc(S(=O)(=O)NCc2cn3c(C)csc3n2)cc1,1,-3%,1,0,-8,-2
Nc1n[nH]c(C2CCCCC2)n1,1,-1%,3,-2,1,-2
Cc1ccc(NC(=O)Cc2c(C(=O)O)n(C)c3ccccc23)cc1F,0,-3%,0,1,-1,1
Cc1c(C(=O)Nc2ccncc2)sc2nc(-c3ccccc3)cn12,1,-5%,17,-8,-34*,1
COC(=O)[C@H](CCSC)NC(=O)Cn1ccc(N)nc1=O,1,2%,2,-2,.,11
CCOc1ccc(OCC)c(NC(=O)C(NS(=O)(=O)c2cccs2)c2ccccc2)c1 (configuration not stated),2,-1%,1,-1,2,-2
O=C(Cn1nc(Cc2cccnc2)c2ccccc2c1=O)Nc1cccnc1Cl,-3,-8%,4,-3,-9,0
CC1CCN(CCOCCSc2ccc(Cl)cc2)CC1,0,-1%,21,-2,-44*,-2
CCOc1ccc2nc(C)cc(Nc3ccccc3OCC)c2c1,-1,-3%,25,-1,-49*,11
COc1ccccc1CNS(=O)(=O)c1ccc2c(c1)NC(=O)CC(=O)N2,0,-1%,2,-3,-33*,-1
O=C(c1ccccc1)c1ccc(OCCCN2CCCC2)cc1,1,1%,9,-2,19,6
O=C(c1ccccc1)c1ccc(OCCn2cnc3ccccc3c2=O)cc1,0,-10%,2,-6,-29,-7
CC(=O)c1c(C)[nH]c(C(=O)CN2C(=O)NC(C)(c3ccc(C)cc3)C2=O)c1C (configuration not stated),5,0%,33*,-6,9,5
COc1ccc(OCC(=O)N/N=C2/C=C(C)CC2)cc1,0,-1%,0,-3,12,33*
COC(=O)c1cccc(NS(=O)(=O)c2ccc(OC)c(OC)c2)c1C,1,-1%,8,-3,-2,-2
CCOC(=O)Nc1ccc2c(C)cc(=O)oc2c1,1,4%,0,-10,0,6
CCOC(=O)N1CCN(S(=O)(=O)c2ccc(C(=O)N(CCN(C)C)c3nc4ccc(Cl)cc4s3)cc2)CC1,1,11%,7,-11,-33*,4
